“And” between values parts separate entries of the source, which are not always exact repeats. Equal entries are not always repeated. Unmarked numbers belong to inactive results. Results filed as inconclusive are left out. The source made the active and inactive calls. Unless noted, the call rests on the fitted dose curve; in most records, active means well fitted curve in either direction with a large enough effect (not every such curve was filed as active); inconclusive means small, poorly fitted or top-dose-only effect, or another doubt; inactive means flat fitted curve, though single readings scatter.

Experimental findings from PubChem BioAssay (NCATS) are described below.

Test [1] is described as follows: AP1 Signaling Pathway (AID 357).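 Further: ME-180 reporter cells stimulated with EGF at its EC50 level; on the % scale 0 is the no-effect control and ±100 the full control effect.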 The note with it: ME-180 AP-1-bla reporter, EGF-induced, beta-lactamase ratio, 5 h; at 38 µM (top of the series) unless noted. Put shortly:
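Read-out was the 460nm/530nm emission ratio (excitation 405nm) after CCF4 loading for 2.5 hours at room temperature. Cells carried an AP-1-driven beta-lactamase reporter, were stimulated with EC50 EGF plus compound for 5 hours, and AC50 values came from titrations.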

Test [2] concerns the target Cytochrome P450 1A2 (Homo sapiens) (UniProt P05177). As to the kind of experiment: p450-cyp1a2 (AID 410; calls by dose curve; further: potency means the concentration at half of the fitted maximal effect;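 on activity change, negative = inhibition: -100% = full effect of reference inhibitor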). Put shortly:
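Read-out is luminescence from luciferin produced by CYP1A2 demethylation of Luciferin-ME (100uM, at Km). Detection reagent stopped the 60 min NADPH-dependent reaction; signals were normalized to 57 uM furafylline.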

Test [3] is described as follows: NFAT Signaling Pathway (AID 444).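 Further: carbachol stimulus at about its EC50 of 1 µM final; on the % scale 0 is the no-effect control and ±100 the full control effect.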 The following applies: Jurkat NFAT-bla M1, carbachol, beta-lactamase ratio, 5 h; at 38 µM (top of the series) unless noted. The essentials:
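Jurkat cells carrying an NFAT-driven β-lactamase reporter and co-transfected muscarinic M1 receptor were treated with compound plus carbachol (1 uM final, an EC50 level) for 5 h at 37 °C. CCF4 loading followed for 1 h at RT; 460/530 nm ratio gave %activity.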

Test [4] has as its target Glucocorticoid receptor (Homo sapiens) (UniProt P04150). As to the kind of experiment: GR-GFP Redistribution (AID 450;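 active means compounds whose dose series gives a full or clear partial fitted curve of increased nuclear translocation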; further: potency means the concentration at half of the fitted maximal effect). The following applies: U2OS GR-GFP nuclear translocation, laser cytometry, 2 h.
For test [5] the target is unchanged. Kind of test: GR-EFC Redistribution (AID 451; calls by dose curve; further: potency means the concentration at half of the fitted maximal effect). The following applies: CHO-K1 GR-EFC translocation, beta-gal luminescence, 2 h. The essentials: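 CHO-K1 cells stably expressing nuclear-localized β-gal enzyme acceptor and GR fused C-terminally to the enzyme donor fragment; ligand-driven nuclear translocation restores β-gal by complementation. Compounds titrated up to 46 uM final, 2 h at 37 °C; luminescence read.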

For test [6], the target named is Mitogen-activated protein kinase 10 (Mus musculus) (UniProt Q61831). As to the kind of experiment: JNK3 AlphaScreen Assay (AID 530).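 Further: kinase came from lysate of stimulated human HepG2 cells; signal reports phosphorylation of biotinylated GST-cJun 1-79 at Ser73 with 10 µM ATP; on the % scale 0 is the no-effect control and ±100 the full control effect.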 The essentials: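 Biotinylated GST-cJun(1-79) served as substrate for JNK3 in HepG2 lysates stimulated with IL-1beta and TNF-alpha. ATP was 10 uM final, pH 7.6. Ser73 phosphorylation was quantified by AlphaScreen (680 nm excitation).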

A short description of test [7]: Cell Viability - BJ (AID 421; calls by dose curve;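 further: potency means the concentration at half of the fitted maximal effect; cells exposed to compound for 40 hours at 37 °C before readout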). The following applies: BJ fibroblast viability, qHTS. The essentials:
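Quantitative HTS: ATP depletion in BJ cells after 40 hr compound exposure in complete culture medium, detected with CellTiter-Glo; AC50 from standard Hill fits.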
(In general: qHTS replaces the single test concentration by a dilution series.)

Test [8] is described as follows: Cell Viability - Jurkat (AID 426;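 active means dose-dependent loss of cell ATP signal giving a full or clear fitted curve, ranked by lower potency value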; further: potency means the concentration at half of the fitted maximal effect). The following applies: qHTS. Put shortly:
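Cytotoxicity was scored as loss of cellular ATP, measured by luciferase-based luminescence, in Jurkat clone E6-1 cells after 40 h compound treatment; tamoxifen and doxorubicin served as positive controls.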

Test [9] is described as follows: Cell Viability - Hek293 (AID 427;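 active means compounds whose dose-response curve shows a full or clear partial loss of cell viability, called from curve shape rather than a numeric limit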;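 further: potency means the concentration at half of the fitted maximal effect; cells exposed to compound for 40 hours at 37 °C before reading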). The following applies: qHTS. The essentials:
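AC50 values derive from Hill-modelled concentration-response of ATP-based luminescence, normalized between DMSO-only and 100 uM tamoxifen controls. Cells were exposed in complete culture medium for 40 hr at 37 °C before detection.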

Test [10] can be described thus: Cell Viability - HepG2 (AID 433; calls by dose curve;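 further: potency means the concentration at half of the fitted maximal effect; potency for ATP loss meaning cytotoxicity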). The note with it: qHTS. The essentials:
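HepG2 cells, 1500 per well, treated 40 hr at 37 °C in complete medium; viability from intracellular ATP by CellTiter-Glo luminescence. Normalized to DMSO and 100 uM tamoxifen; AC50 from Hill fit of qHTS concentration-response.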

A short description of test [11]: Cell Viability - MRC5 (AID 434; calls by dose curve;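 further: potency means the concentration at half of the fitted maximal effect; potency reflects cytotoxicity seen as loss of intracellular ATP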). The following applies: MRC5 lung fibroblast viability, qHTS. Put shortly:
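Decrease in intracellular ATP, quantified by luciferase light output, reflects compound toxicity toward MRC5 cells exposed for 40 hr in complete culture medium. Concentration-response curves, scaled between DMSO and 100 uM tamoxifen, gave AC50 values.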

The nature of test [12]: Cell Viability - SK-N-SH (AID 435; calls by dose curve;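 further: potency means the concentration at half of the fitted maximal effect; compound exposure lasted 40 h at 37 °C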). The note with it: SK-N-SH neuroblastoma cell viability qHTS. The essentials:
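SK-N-SH neuroblastoma cells (1500/well) treated 40 h at 37 °C in complete medium; viability read as cellular ATP by CellTiter-Glo luminescence. Normalized to DMSO and 100 uM tamoxifen; AC50 from Hill fits of qHTS concentration-response.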

A short description of test [13]: Stat Signaling Pathway (AID 446).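 Further: ME-180 cervical cancer cells given 40 pM IL-6 alongside compound; SIE-controlled beta-lactamase reporter measured as 460/530 nm FRET emission ratio; on the % scale 0 is the no-effect control and ±100 the full control effect.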 The note with it: ME-180 (cervical carcinoma) SIE beta-lactamase reporter, IL-6 stimulated, 5 h; at 38 µM (top of the series) unless noted. Put shortly: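 Overnight-plated ME-180 cells bearing a STAT Inducible Element beta-lactamase reporter; 5 h co-exposure to compound and 40 pM IL-6; values normalized to 300 pM IL-6 and 125 nM JAK inhibitor controls.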

Test [14] in a line: Cell Viability - N2a (AID 540; active means well fitted curve in the direction sought with a large enough effect; an effect the other way counts as inactive or inconclusive;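 further: plate controls were DMSO alone for no effect and tamoxifen control for full effect; nearly all actives have a fitted effect of over 45% in size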). The essentials: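 In this qHTS cytotoxicity screen, ATP-dependent luciferase luminescence reports viable N2a cells after a 40 hr compound exposure in complete culture medium. Potencies are AC50 values from standard Hill equation fits.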
Test [15] is described as follows: Cell Viability - NIH 3T3 (AID 541; active means well fitted curve in the direction sought with a large enough effect; an effect the other way counts as inactive or inconclusive;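 further: plate controls were DMSO alone for no effect and tamoxifen positive control for full effect; nearly all actives have a fitted effect of over 25% in size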). Put shortly:
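In this cytotoxicity screen, acute toxicity is scored as an ATP drop measured by CellTiter-Glo in NIH 3T3 fibroblasts following a 40 hr, 37 °C incubation with compound.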

A short description of test [16]: Cell Viability - HUV-EC-C (AID 542; active means well fitted curve in the direction sought with a large enough effect; an effect the other way counts as inactive or inconclusive; further: on the % scale 0 is the no-effect control and ±100 the full control effect; nearly all actives have a fitted effect of over 35% in size). Put shortly:
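Concentration-dependent ATP loss in HUV-EC-C cells is the measure. Exposure lasts 40 hr at 37 °C; luminescence follows CellTiter-Glo addition, and Hill fits give AC50.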

Test [17] is described as follows: Cell Viability - H-4-II-E (AID 543; active means well fitted curve in the direction sought with a large enough effect; an effect the other way counts as inactive or inconclusive; further: on the % scale 0 is the no-effect control and ±100 the full control effect; nearly all actives have a fitted effect of over 35% in size). Put shortly: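 AC50 from Hill-modelled qHTS concentration-response curves. H-4-II-E rat hepatoma cells in complete medium, 40 hr exposure at 37 °C, viability by CellTiter-Glo ATP luminescence.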
A short description of test [18]: Cell Viability - SH-SY5Y (AID 544; active means well fitted curve in the direction sought with a large enough effect; an effect the other way counts as inactive or inconclusive;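 further: 0% = DMSO alone and -100% = 100 µM tamoxifen; nearly all actives have a fitted effect of over 55% in size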). Put shortly: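 Quantitative HTS in SH-SY5Y neuroblastoma cells, 40 hr treatment at 37 °C, ATP content by luciferase luminescence; AC50 from Hill fits.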
Test [19] in a line: Cell Viability - Renal Proximal Tubule (AID 545; active means well fitted curve in the direction sought with a large enough effect; an effect the other way counts as inactive or inconclusive;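 further: 0% = DMSO only and -100% = 100 µM tamoxifen; nearly all actives have a fitted effect of over 40% in size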). The essentials: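 Rat renal proximal tubule primary cells, 1000/well, exposed to compounds for 40 hr at 37 °C in complete medium; cellular ATP read by CellTiter-Glo luminescence. AC50 from concentration-response fitted with standard Hill equation.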

Glucocorticoid receptor (Homo sapiens), sequence (P04150 whole entry, looked up, the tested form may be a part): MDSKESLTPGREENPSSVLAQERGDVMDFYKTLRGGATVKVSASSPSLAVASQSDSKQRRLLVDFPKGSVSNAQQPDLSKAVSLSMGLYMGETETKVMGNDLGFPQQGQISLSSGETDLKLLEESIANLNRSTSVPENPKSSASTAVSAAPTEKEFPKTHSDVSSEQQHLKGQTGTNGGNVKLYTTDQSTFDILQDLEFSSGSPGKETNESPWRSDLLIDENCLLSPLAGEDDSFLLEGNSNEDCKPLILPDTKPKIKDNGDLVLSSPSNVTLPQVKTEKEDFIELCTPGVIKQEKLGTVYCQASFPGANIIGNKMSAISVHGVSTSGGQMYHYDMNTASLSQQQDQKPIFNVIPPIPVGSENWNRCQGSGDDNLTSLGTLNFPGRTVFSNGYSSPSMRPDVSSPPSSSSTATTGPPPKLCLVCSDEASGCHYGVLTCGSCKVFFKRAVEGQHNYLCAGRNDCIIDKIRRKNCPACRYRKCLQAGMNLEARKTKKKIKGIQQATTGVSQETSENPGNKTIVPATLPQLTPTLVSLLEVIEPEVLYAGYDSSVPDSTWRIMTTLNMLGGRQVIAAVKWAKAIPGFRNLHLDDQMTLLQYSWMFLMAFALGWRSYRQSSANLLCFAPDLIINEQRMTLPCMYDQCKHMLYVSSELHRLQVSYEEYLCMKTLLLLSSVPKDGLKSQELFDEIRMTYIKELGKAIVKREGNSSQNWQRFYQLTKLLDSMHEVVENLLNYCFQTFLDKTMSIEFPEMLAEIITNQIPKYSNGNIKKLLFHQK
Cytochrome P450 1A2 (Homo sapiens), sequence (P05177 whole entry, looked up): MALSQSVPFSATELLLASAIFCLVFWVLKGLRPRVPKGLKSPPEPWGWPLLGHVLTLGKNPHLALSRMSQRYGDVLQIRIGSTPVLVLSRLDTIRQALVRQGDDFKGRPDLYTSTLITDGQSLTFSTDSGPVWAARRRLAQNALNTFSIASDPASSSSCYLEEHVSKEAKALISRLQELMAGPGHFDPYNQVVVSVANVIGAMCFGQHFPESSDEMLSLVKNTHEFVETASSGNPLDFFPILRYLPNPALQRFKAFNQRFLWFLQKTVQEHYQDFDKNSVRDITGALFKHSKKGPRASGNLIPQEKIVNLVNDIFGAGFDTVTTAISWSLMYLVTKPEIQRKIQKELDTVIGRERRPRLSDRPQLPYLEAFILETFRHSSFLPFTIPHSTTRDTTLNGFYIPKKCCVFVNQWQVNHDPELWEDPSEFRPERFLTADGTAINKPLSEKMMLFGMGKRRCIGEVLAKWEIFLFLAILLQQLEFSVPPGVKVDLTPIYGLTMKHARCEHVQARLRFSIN

Take `O=C(O)C1=CCCNC1`: the activity change, negative = inhibition in [1] is -0.308%; in test [3], 3.92%. Further, in test [2], the Potency entry is “inactive”. For the same compound, the Potency in [4] and in test [5] was over 46 µM each time. Further, the compound was classed as inactive in test [6].

`NC(=O)c1ccccc1`: the results for the activity change, negative = inhibition in [1] and in [3] were -2.04% and 20.6%, respectively. Further, the Potency in test [7], in test [8], in [9], in test [10], in test [11] and in test [12] was over 92 µM throughout. For the same compound, the Potency in [4] is over 46 µM. Further, the activity, negative = inhibition in test [13] is -35.6%. Besides, the outcome in test [6], in [14], in test [15], in [16], in test [17] and in test [18] was inactive. Moreover, in [19], the compound was classed as inactive.

Take `N=C(N)c1ccccc1`: the activity change, negative = inhibition in [1] was 10.4%; in test [3], -2.62%. In test [2], the Potency result was “inactive”. In addition, the activity, negative = inhibition in test [13] was 8.11%. The result in [6] was inactive.

In the case of `O=[N+]([O-])c1cccc2c(Br)[nH]nc12`, the activity change, negative = inhibition in test [1] is 1.06%; in test [3], -9.63%. The Potency is 794 nM (active) and 126 nM (active) in test [2]; over 46 µM in test [4].

With `NC(=O)CNCCC(c1ccccc1)c1ccccc1`, the activity change, negative = inhibition in test [1] was -7.75%; in test [3] it was 1.39%. Further, in test [2], the Potency entry is “inactive”. Moreover, in test [4], the Potency is over 46 µM.

Regarding `O=C(O)Cc1c[nH]c2ccc(O)cc12`, the activity change, negative = inhibition was 21.9% in [1] and 6.87% in test [3]. Besides, in test [2], the Potency result was “inactive”. Besides, the Potency in [4] and in [5] was over 46 µM in each case. For the same compound, in [6], the compound was classed as inactive.

Consider `CCCCCCCCCCC/C=C\C(C)(C)/C=C\CCCC(=O)O`, for which the activity change, negative = inhibition in test [1] is -13.8%. For the same compound, the Potency in test [2] is 39.8 µM (active); in test [4], over 46 µM; in test [5], over 46 µM. In test [6], the compound was called inactive.

For `CCN(CC)CCCCCCCCOC(=O)c1cc(OC)c(OC)c(OC)c1`, the activity change, negative = inhibition was 20.2% in test [1] and -83.6% (active) in test [3]. For the same compound, in [2], the Potency entry was “inactive”. The Potency in [4] was over 46 µM. The compound was classed as inactive in test [6].

As to `Cn1c(=O)[nH]c2ncn(C)c2c1=O`, the activity change, negative = inhibition in test [1] is 0.808%; in test [3], -1.89%. The Potency entry in test [2] was “inactive”. For the same compound, the activity, negative = inhibition in [13] is 3.46%. Further, in test [4], the Potency was over 46 µM. In addition, the compound was classed as inactive in test [6].

For `O=C(O)C1=CCNCC1`, the values for the activity change, negative = inhibition in [1] and in test [3] were -4.73% and -0.658%, respectively. In addition, the Potency result in [2] is “inactive”. In addition, the activity, negative = inhibition in test [13] was 16.7%. For the same compound, the Potency in test [4] was over 46 µM. In test [6], the outcome was inactive.

For `O=C(O)C1=CC(=C(c2ccc(O)c(C(=O)O)c2)c2ccc(O)c(C(=O)O)c2)C=CC1=O`, the activity change, negative = inhibition in test [1] was -18.9%; in test [3], 1.98%. Moreover, the Potency in [2] was 10 µM (active); in [4] it was over 46 µM; in [5], over 46 µM.

On to `OC1(c2ccc(Cl)cc2)CCN(Cc2c[nH]c3ccccc23)CC1`, for which the activity change, negative = inhibition was 6.53% in test [1] and 8.51% in [3]. Besides, the Potency was 15.8 µM (active) and 31.6 µM (active) in test [2]; over 46 µM in test [4]; over 46 µM in test [5]. Moreover, in test [6], the compound was classed as inactive.

Turning to `O=C(O)c1cc(=O)cc(C(=O)O)[nH]1`, the activity change, negative = inhibition is -11.2% in [1] and -5.4% in test [3]. Besides, the Potency result in [2] was “inactive”. For the same compound, the activity, negative = inhibition in [13] is 10.8%. Besides, the Potency in [4] was over 46 µM. Also, in test [6], the compound was classed as inactive.

With `C[C@](Cc1ccc(O)c(O)c1)(NN)C(=O)O`, the results for the activity change, negative = inhibition in test [1] and in [3] were -13.3% and 8.6%, respectively. For the same compound, the figures for the Potency in [2], in [4] and in [5] were 31.6 µM (active), over 46 µM and over 46 µM, respectively.

As for `C[C@H](O)C(=O)C1=Nc2c(nc(N)[nH]c2=O)NC1`, the activity change, negative = inhibition in test [1] is 12.2%; in test [3], -2.7%. For the same compound, in test [2], the Potency result is “inactive”. In addition, the activity, negative = inhibition in test [13] was -2.31%. Moreover, the Potency in [4] was over 46 µM. The call in test [6] was inactive.

As for `N=C(N)SCCc1cnc[nH]1`, the activity change, negative = inhibition in test [1] was 5.57%; in test [3], -4.42%. Moreover, the Potency entry in [2] is “inactive”. Also, the Potency in test [4] and in test [5] was over 46 µM in each case. The call in test [6] was inactive.

Take `CCN(c1nc(N)c(C(=O)N=C(N)N)nc1Cl)C(C)C`: the activity change, negative = inhibition in test [1] was 29.9%; in [3], -3.34%. Further, the values for the Potency in test [2] and in test [5] were 2 µM (active) and over 46 µM, respectively. For the same compound, the activity, negative = inhibition in test [13] is -24.1%.

Take `O=C(O)c1cccnc1C(=O)O`: the activity change, negative = inhibition in test [1] is -4.89%; in test [3], -4.14%. Further, the Potency result in [2] was “inactive”. For the same compound, the activity, negative = inhibition in [13] is -7.1%. In test [6], the result was inactive.

Turning to `CCC(=O)N1CCN(C(=O)c2ccccc2)CC1`, the activity change, negative = inhibition was -5.7% in [1] and 3.73% in test [3]. Also, in [2], the Potency entry is “inactive”. Also, in test [13], the activity, negative = inhibition was 2.58%. Further, the Potency in test [4] and in [5] was over 46 µM throughout. Also, the outcome in [6] was inactive.

On to `Cc1cccc(C(=O)NCN2CCN(c3ccccc3C#N)CC2)c1`, for which the activity change, negative = inhibition in test [1] was -12.1%; in [3], -27.4%. Moreover, the Potency in test [2] was 15.8 µM (active) and 20 µM (active); in [4], over 46 µM; in test [5] it was over 46 µM. In [13], the activity, negative = inhibition is -3.73%. For the same compound, in test [6], the result was inactive.
